{
  "source": "PubChem BioAssay AID602393",
  "about": "(Broad Institute, 2012)",
  "note": "Screen size: about 350,000 compounds; about 7,000 (2%) were called active. Rule as the data show it: active = activation above about 40%; inconclusive = no clear call, values can overlap the other calls; inactive = below that. Only a selection was taken, and actives are over-represented in it overall.",
  "data": [
    {"experiment": "Bmi1 luciferase reporter increase in mESCs, primary screen, esBAF inhibitor project, mouse ES cells, Bmi1 luciferase knock-in, single point (AID 602393);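 also: 0% = median of the plate's neutral control wells and 100% = double that signal; a rise in the Bmi1 reporter signal indicates esBAF inhibition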", "conditions": "24 h, at 12.5 µM, hits give high values, 100% = twice the neutral-well signal", "values": [
      {"smiles": "Cc1noc(C)c1S(=O)(=O)N(C)C[C@@H]1OCCCC[C@H](C)Oc2ccc(NC(=O)Nc3ccc4c(c3)OCO4)cc2C(=O)N([C@H](C)CO)C[C@H]1C", "reporter increase": "2% (inactive)"},
      {"smiles": "Cc1nc(-c2ccccc2)sc1-c1nc(-c2ccccc2)ncc1S(=O)(=O)c1ccccc1", "reporter increase": "-0.228% (inactive)"},
      {"smiles": "Cc1cc(C)nc(NC(=O)Nc2ccccc2C(F)(F)F)n1", "reporter increase": "-6.57% (inactive)"},
      {"smiles": "CCCNC(=O)C[C@H]1C[C@@H]2c3cc(NC(=O)c4ccc5c(c4)OCO5)ccc3O[C@@H]2[C@@H](CO)O1", "reporter increase": "0.264% (inactive)"},
      {"smiles": "C[C@@H]1CN([C@H](C)CO)C(=O)CCCn2nncc2CO[C@@H]1CN(C)Cc1ccc2c(c1)OCCN2C", "reporter increase": "-3.86% (inactive)"},
      {"smiles": "c1ccc2cc3[nH]c(CN4CCCCC4)nc3cc2c1", "reporter increase": "43.8% (active)"},
      {"smiles": "COc1ccc(Nc2ncnc3sc(C)cc23)cc1", "reporter increase": "66.1% (active)"},
      {"smiles": "CCCCOC(=O)c1[nH]c(C)c(C(=O)OC)c1C", "reporter increase": "78.5% (active)"},
      {"smiles": "CN(Cc1ccccc1)c1nc2c(c(=O)[nH]c(=O)n2C)n1CCSc1nc2ccccc2[nH]1", "reporter increase": "5.78% (inactive)"},
      {"smiles": "COCCNC(=O)C[C@H]1CC[C@H](NS(=O)(=O)c2ccc(C)cc2)[C@@H](CO)O1", "reporter increase": "-2.1% (inactive)"},
      {"smiles": "COc1ccc(-n2nc(C(=O)NCC(=O)N3CCC(C(N)=O)CC3)c3ccccc3c2=O)cc1OC", "reporter increase": "-4.41% (inactive)"},
      {"smiles": "CC(C)c1ccc(S(=O)(=O)NC2CCCC2)cc1", "reporter increase": "1.91% (inactive)"},
      {"smiles": "COc1cccc(C(O)c2nc(-c3ccc(C)c(C)c3)cs2)c1", "note": "(stereo not given)", "reporter increase": "3.8% (inactive)"},
      {"smiles": "O=C(CSC1=NCCS1)Nc1nc(-c2ccccc2)cs1", "reporter increase": "5.05% (inactive)"},
      {"smiles": "COCn1c(COc2ccccc2)nc2ccccc21", "reporter increase": "80.5% (active)"},
      {"smiles": "CCCNC(=O)[C@@H]1[C@@H](CO)[C@@H]2Cn3c(cccc3=O)[C@H]1N2C(=O)C1CCC1", "reporter increase": "3.3% (inactive)"},
      {"smiles": "O=C(CSc1nc2ccccc2[nH]1)c1cccs1", "reporter increase": "79.4% (active)"},
      {"smiles": "Cc1csc(NC(=O)CN2CCCCCC2)n1", "reporter increase": "-1.61% (inactive)"},
      {"smiles": "Cc1noc(C)c1NC(=O)Nc1ccc2c(c1)C(=O)N([C@@H](C)CO)C[C@@H](C)[C@H](CN(C)C(=O)Nc1ccc(C(F)(F)F)cc1)OCCCC[C@@H](C)O2", "reporter increase": "11% (inactive)"},
      {"smiles": "O=C(C[C@@H]1C[C@@H]2c3cc(NC(=O)Cc4ccncc4)ccc3O[C@@H]2[C@H](CO)O1)NCc1cccc(F)c1", "reporter increase": "-1.25% (inactive)"},
      {"smiles": "C[C@H]1CN([C@@H](C)CO)C(=O)c2cc(-c3ccccc3F)cnc2O[C@@H]1CN(C)C(=O)C1CCCCC1", "reporter increase": "-0.372% (inactive)"},
      {"smiles": "CC(C)NC(=O)N(C)C[C@@H]1OCc2ccccc2-c2c(n(C)c3ccccc23)C(=O)N([C@@H](C)CO)C[C@H]1C", "reporter increase": "-0.481% (inactive)"},
      {"smiles": "CC(C)NC(=O)N(C)C[C@H]1Oc2ncc(C#CC3(O)CCCC3)cc2C(=O)N([C@H](C)CO)C[C@@H]1C", "reporter increase": "0.475% (inactive)"},
      {"smiles": "O=C(C[C@H]1C[C@@H]2c3cc(NC(=O)C4CCC4)ccc3O[C@@H]2[C@@H](CO)O1)NCCN1CCCCC1", "reporter increase": "-1.5% (inactive)"},
      {"smiles": "CCOC(=O)c1cc(-c2sc(NC(=O)c3ccccc3)nc2C)n(Cc2ccccc2)n1", "reporter increase": "56% (active)"},
      {"smiles": "CCc1cccc(NC(=O)COC(=O)c2cc(=O)c3ccccc3o2)c1", "reporter increase": "8.66% (inactive)"},
      {"smiles": "CCCNC(=O)N(C)C[C@H]1Oc2cc(-c3ccncc3)ccc2S(=O)(=O)N([C@H](C)CO)C[C@H]1C", "reporter increase": "0.442% (inactive)"},
      {"smiles": "O=C(OCc1ccc(-c2ccccc2)cc1)c1cccc(O)c1", "reporter increase": "56.3% (active)"},
      {"smiles": "C[C@@H]1CCCCO[C@@H](CN(C)S(=O)(=O)c2ccccc2)[C@H](C)CN([C@H](C)CO)C(=O)c2cc(NC(=O)CCC(F)(F)F)ccc2O1", "reporter increase": "3.27% (inactive)"},
      {"smiles": "COc1ccc(OCc2ccc(-c3nc4ccccc4c(=O)n3N)o2)cc1", "reporter increase": "54.8% (active)"},
      {"smiles": "CN(c1cccc(NC(=O)Nc2ccc(Cl)cc2)c1)S(C)(=O)=O", "reporter increase": "50.6% (active)"},
      {"smiles": "CCc1cc(C(=O)Nc2nnc(C3CC3)s2)sc1C", "reporter increase": "53.3% (active)"},
      {"smiles": "Cc1noc(C)c1COC(=O)c1cc2ccccc2cc1O", "reporter increase": "-1.05% (inactive)"},
      {"smiles": "COc1cccc(NC(=O)Nc2ccc3c(c2)C(=O)N(C)C[C@H](OC)[C@@H](C)CN[C@@H](C)CO3)c1", "reporter increase": "2.37% (inactive)"},
      {"smiles": "Cc1noc(C)c1NC(=O)N[C@@H]1C=C[C@H](CC(=O)N2CCCCC2)O[C@H]1CO", "reporter increase": "-4.9% (inactive)"},
      {"smiles": "Cc1cc(CN(C)C(=O)c2cc(COc3ccc(C)c(C)c3)on2)n[nH]1", "reporter increase": "13.8% (inactive)"},
      {"smiles": "Cn1c(=NC(=O)C2CC2)sc2cc(F)cc(F)c21", "reporter increase": "62% (active)"},
      {"smiles": "Cc1cc(NC(=O)c2ccc(F)cc2)ccc1NC(=O)c1ccco1", "reporter increase": "-3.11% (inactive)"},
      {"smiles": "Cc1ccc(S(=O)(=O)Nc2ccc3c(c2)C(=O)N([C@@H](C)CO)C[C@H](C)[C@@H](CN(C)C(=O)Cc2ccccc2)OCCCC[C@H](C)O3)cc1", "reporter increase": "0.836% (inactive)"},
      {"smiles": "COc1ccc(C2CC(c3ccccc3)=NN2C(=O)CSc2nccc(=O)[nH]2)cc1", "note": "(stereo not given)", "reporter increase": "11.5% (inactive)"},
      {"smiles": "COc1cccc(NC(=O)COC(=O)/C=C/c2ccco2)c1", "reporter increase": "-3.7% (inactive)"},
      {"smiles": "C[C@H]1CN([C@@H](C)CO)S(=O)(=O)c2ccc(-c3cncnc3)cc2O[C@H]1CN(C)Cc1ccncc1", "reporter increase": "0.176% (inactive)"},
      {"smiles": "O=C(Cc1cccs1)N1CCCC(c2nc(-c3ccc(S(=O)(=O)N4CCCC4)cc3)no2)C1", "note": "(stereo not given)", "reporter increase": "-3.86% (inactive)"},
      {"smiles": "COc1cc(-c2nnc(NC(=O)C3=COCCO3)o2)cc(OC)c1OC", "reporter increase": "-0.666% (inactive)"},
      {"smiles": "C[C@H](NC(=O)C[C@@H]1C[C@@H]2c3cc(NC(=O)Nc4ccc(C(F)(F)F)cc4)ccc3O[C@@H]2[C@H](CO)O1)c1ccccc1", "reporter increase": "-3.56% (inactive)"},
      {"smiles": "C[C@@H]1CN([C@@H](C)CO)C(=O)c2cc(N(C)C)ccc2O[C@@H](C)CCCCO[C@H]1CN(C)Cc1ccncc1", "reporter increase": "-3.61% (inactive)"},
      {"smiles": "Cn1c(CNc2nc(-c3ccccc3)cs2)nnc1SCC(=O)c1ccccc1", "reporter increase": "6.92% (inactive)"},
      {"smiles": "N#CCC(=O)NC(=O)NCC1CC1", "reporter increase": "6.44% (inactive)"},
      {"smiles": "Cc1ccc(Cc2c(-c3ccco3)nc3ccc(Cl)cn23)cc1", "reporter increase": "-7.76% (inactive)"},
      {"smiles": "CC(C)n1c(=O)[nH]c2cc(C(=O)Nc3ccccc3)ccc21", "reporter increase": "46.7% (active)"},
      {"smiles": "O=C(COc1ccc([N+](=O)[O-])cc1Cl)Nn1cnnc1", "reporter increase": "-5.37% (inactive)"},
      {"smiles": "CC(=O)N(C)C[C@@H]1Oc2ncc(-c3ccccc3F)cc2C(=O)N([C@H](C)CO)C[C@@H]1C", "reporter increase": "-1.47% (inactive)"},
      {"smiles": "Cc1ccc(OCc2nc(C#N)c(N3CCCC3)o2)cc1", "reporter increase": "6.84% (inactive)"},
      {"smiles": "COc1ccccc1Nc1ncc(C(C)=O)c(C)n1", "reporter increase": "43.9% (active)"},
      {"smiles": "C[C@H](CO)N1C[C@H](C)[C@H](CN(C)CC2CCCCC2)Oc2c(NC(=O)c3cnccn3)cccc2C1=O", "reporter increase": "-2.88% (inactive)"},
      {"smiles": "CS(=O)(=O)N1CCc2cc(C(=O)Nc3ccccc3)ccc21", "reporter increase": "47.5% (active)"},
      {"smiles": "O=C(C[C@H]1CC[C@H](NC(=O)Nc2ccccc2F)[C@@H](CO)O1)NCc1ccccc1", "reporter increase": "0.158% (inactive)"},
      {"smiles": "O=S(=O)(NCC[C@H]1CC[C@@H](NS(=O)(=O)c2cccc(Cl)c2)[C@@H](CO)O1)c1cccc(F)c1", "reporter increase": "8.34% (inactive)"},
      {"smiles": "COc1ccc(S(=O)(=O)Nc2ccc3c(c2)CC(=O)N([C@H](C)CO)C[C@H](C)[C@@H](CN(C)C)O3)cc1", "reporter increase": "-3.65% (inactive)"},
      {"smiles": "C[C@H](CO)N1C[C@H](C)[C@H](CN(C)Cc2ccncc2)Oc2ccc(NC(=O)C3CCCCC3)cc2CC1=O", "reporter increase": "4.88% (inactive)"},
      {"smiles": "Cc1cccc(NC(=O)/C=C/c2ccc3c(c2)OCO3)n1", "reporter increase": "9.44% (inactive)"},
      {"smiles": "COc1ccc(S(=O)(=O)Nc2ccc3c(c2)C(=O)N([C@@H](C)CO)C[C@H](C)[C@H](CN(C)Cc2ccc(C(=O)O)cc2)OCCCC[C@@H](C)O3)cc1", "reporter increase": "6.21% (inactive)"},
      {"smiles": "CO[C@H]1CN(C)C(=O)c2ccc(NC(=O)c3cnccn3)cc2OC[C@@H](C)N(C(C)=O)C[C@H]1C", "reporter increase": "-1.77% (inactive)"},
      {"smiles": "O=C(C[C@@H]1CC[C@@H](NC(=O)C2CC2)[C@H](CO)O1)NCc1ccncc1", "reporter increase": "-3.27% (inactive)"},
      {"smiles": "CC(C)CNS(=O)(=O)c1ccc(C(=O)Nc2ccc3c(c2)OCO3)cc1", "reporter increase": "-0.727% (inactive)"},
      {"smiles": "O=C(c1nnc(-c2ccc(Cl)cc2)o1)C1CCCC1", "reporter increase": "19.6% (inactive)"},
      {"smiles": "Cc1cccc(S(=O)(=O)N2C[C@@H]3[C@H](c4ccccc42)[C@H](CO)N3CC2CCOCC2)c1", "reporter increase": "3.89% (inactive)"},
      {"smiles": "Cc1ccc(CNC(=O)CCNC(=O)Cn2ccc3ccccc3c2=O)cc1", "reporter increase": "-7.21% (inactive)"},
      {"smiles": "COc1ccc2oc(=O)cc(-c3cc4ccccc4o3)c2c1", "reporter increase": "-2.86% (inactive)"},
      {"smiles": "O=C(COC(=O)c1ccc(F)cc1)NCCCc1ccccc1", "reporter increase": "-1.61% (inactive)"},
      {"smiles": "N#C[C@H]1[C@@H](c2ccc(C3=CCCCC3)cc2)[C@@H](CO)N1C(=O)Cc1ccncc1", "reporter increase": "2.63% (inactive)"},
      {"smiles": "CCCNC(=O)N1[C@H](CNC(C)=O)[C@@H](c2ccc(C3=CCCC3)cc2)[C@@H]1CO", "reporter increase": "2.55% (inactive)"},
      {"smiles": "C[C@H](NC(=O)C[C@H]1C=C[C@H](NS(=O)(=O)c2cccc(F)c2)[C@@H](CO)O1)c1ccccc1", "reporter increase": "-4.57% (inactive)"},
      {"smiles": "COCC(=O)Nc1ccc2c(c1)C(=O)N(C)C[C@H](OC)[C@@H](C)CN(C(=O)Cc1cccnc1)[C@@H](C)CO2", "reporter increase": "-0.572% (inactive)"},
      {"smiles": "CO[C@@H]1CN(C)C(=O)c2cc(NC(=O)c3ccc4c(c3)OCO4)ccc2OC[C@H](C)N(CCC(F)(F)F)C[C@H]1C", "reporter increase": "1.54% (inactive)"}
    ]}
  ]
}
